Assay [1] concerns the target Glutathione peroxidase 1 (Homo sapiens) (UniProt P07203). As to the kind of experiment: Primary qHTS Assay for Inhibitors of Recombinant Selenoprotein Glutathione Peroxidase 1 (GPX1) (AID 1845191). Note: nearly all actives have a fitted effect of over 65% in size. The essentials:
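GR-coupled assay: compounds preincubated 30 min at room temperature with GPX1, then reaction started with CHP; final 10 nM GPX1, 1 mM GSH, 0.5 mM CHP, 0.5 mM NADPH, 100 nM GR, 0.01% BSA, pH 7.5 Tris buffer. NADPH fluorescence (340/450 nm) read at 0 and 15 min.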
In general terms: Quantitative high-throughput screening tests each substance at several concentrations.

The target of assay [2] is Phospholipid hydroperoxide glutathione peroxidase GPX4 (Homo sapiens) (UniProt P36969). Put plainly: Primary qHTS Assay for Inhibitors of Recombinant Selenoprotein Glutathione Peroxidase 4 (GPX4) (AID 1845192). Note: nearly all actives have a fitted effect of over 65% in size. The essentials:
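GR-coupled assay: recombinant GPX4 preincubated 30 min with compound at room temperature; final 200 nM GPX4, 1 mM GSH, 0.5 mM cumene hydroperoxide, 0.5 mM NADPH, 100 nM GR, 0.01% BSA, pH 7.5 Tris. NADPH fluorescence (340/450 nm) read at 0 and 15 min.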

Assay [3] addresses Luciferin 4-monooxygenase (Photinus pyralis) (UniProt P08659). As to the kind of experiment: Primary firefly luciferase (FLuc) qHTS assay for identification of artifact compounds. (AID 1845220). Note: nearly all actives have a fitted effect of over 60% in size. In outline:
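Titrated compounds were incubated 15 min at RT, protected from light, with luciferin and ATP at 10 uM; reaction started with 10 nM FLuc, luminescence imaged at 5 min, and concentration-response fitted by Hill equation.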

A short description of assay [4]: Primary fluorescence-based thiol-reactive (MSTI) qHTS assay for identification of artifact compounds. (AID 1845221).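 Note: series mostly up to about 54 µM; thiol-reactive compounds lower the probe fluorescence signal; nearly all actives have a fitted effect of over 65% in size.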 In outline: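 qHTS titration of compound; 4 uM MSTI, PBS pH 7.4, 2% DMSO; 1 h RT, dark; fluorescence 525/598 nm; normalized to Acetyl-MSTI and MSTI; 4-parameter Hill fit.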
The test system of assay [5] is Nanoluciferase (engineered Oplophorus gracilirostris luciferase). Put plainly: Primary Nanoluciferase (NLuc) qHTS assay for identification of artifact compounds. (AID 1845222). Note: potency is the fitted concentration of half-maximal effect. The essentials:
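qHTS format, against NLuc in S16 cell-conditioned medium. Nano-Glo substrate 1:100 was added after 15 min at room temperature. Luminescence was taken after a further 5 min.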

Assay [6] is described as follows: Primary redox qHTS assay for identification of artifact compounds. (AID 1845223). The essentials:
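Amplex Red (25 uM) and HRP (250 mU/mL) in HBSS, with compounds for 15 min, then 250 uM DTT for 30 min, room temperature, dark. Fluorescence 525/598 nm read; normalized to DMSO and 10 uM DA3003; Hill fit.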

Inconclusive results are not listed. Active and inactive are the calls of the source. Calls come from the whole dose curve; as a rule, active = well fitted curve in the direction sought with a large enough effect; inconclusive = small, poorly fitted or top-dose-only effect, or another doubt; inactive = no such curve, though single readings can be large; an effect the other way counts as inactive or inconclusive.

These results are taken from PubChem BioAssay (NCATS).

Glutathione peroxidase 1 (Homo sapiens), sequence (P07203 whole entry, looked up): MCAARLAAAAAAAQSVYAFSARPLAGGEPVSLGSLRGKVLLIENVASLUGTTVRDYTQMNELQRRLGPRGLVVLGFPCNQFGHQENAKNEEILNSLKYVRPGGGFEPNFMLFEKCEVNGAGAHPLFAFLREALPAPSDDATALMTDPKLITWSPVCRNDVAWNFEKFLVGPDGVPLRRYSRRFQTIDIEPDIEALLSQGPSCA
Phospholipid hydroperoxide glutathione peroxidase GPX4 (Homo sapiens), sequence (P36969 whole entry, looked up): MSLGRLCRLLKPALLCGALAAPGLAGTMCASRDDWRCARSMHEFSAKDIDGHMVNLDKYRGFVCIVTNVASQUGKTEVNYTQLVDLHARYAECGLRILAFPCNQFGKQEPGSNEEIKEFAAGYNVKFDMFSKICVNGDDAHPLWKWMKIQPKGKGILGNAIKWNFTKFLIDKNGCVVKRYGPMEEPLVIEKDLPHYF

Take `C=CC(=O)Nc1ccc2ncnc(Nc3cccc(Br)c3)c2c1`: the Potency result in assay [1], in assay [2], in assay [3], in assay [4], in assay [5] and in assay [6] was “inactive” throughout.
With `C=CC(C)(O)CC/C=C(/C)COC(=O)C(C)C1CCC(C)(C=C)O1` (stereo unspecified), the Potency result in assay [1], in assay [2], in assay [3], in assay [4] and in assay [6] was “inactive” in each case.
On to `C/C=C(\C)C(=O)OC1C=C(C)CC(OC(=O)c2ccc(O)cc2)C2C1(C)CCC2(O)C(C)C` (stereo unspecified), for which the Potency entry in assay [1], in assay [2], in assay [3], in assay [4] and in assay [6] was “inactive” throughout.
On to `CC1(C)CCCC2(C)C1C(OC(=O)/C=C/C=C/C=O)C=C1COC(=O)C12O` (stereo unspecified), for which the Potency result in assay [1], in assay [2], in assay [3], in assay [4] and in assay [6] was “inactive” each time.
On to `O=c1cc(N2CCN(c3cccc(C(F)(F)F)c3)CC2)[nH]c(=O)n1C1CCCCC1`, for which the Potency entry in assay [1], in assay [2], in assay [3], in assay [4] and in assay [6] was “inactive” in each case.
Turning to `CC(C)(C[C@@](O)(Cc1cc2ccncc2[nH]1)C(F)(F)F)c1cc(F)ccc1O`, the Potency entry in assay [1], in assay [2], in assay [3], in assay [4] and in assay [6] was “inactive” throughout.
For the compound `CC(=O)NCc1cccc(OC[C@@H](O)CNCCc2ccc(NS(=O)(=O)c3ccccc3)cc2)c1`, the Potency result in assay [1], in assay [2], in assay [3], in assay [4] and in assay [6] was “inactive” in each case.
As to `O=C(Nc1ccc(N(Cc2ccsc2)C(=O)Cn2nnc3ccccc32)cc1)C1CC1`, the Potency entry in assay [1], in assay [2], in assay [3], in assay [4] and in assay [6] was “inactive” each time.
Take `CC(=O)CC(=O)Nc1ccc(Cl)c(C(F)(F)F)c1`: the Potency entry in assay [1], in assay [2], in assay [3], in assay [4] and in assay [6] was “inactive” each time.
`C/C(=C\Cc1c(O)c(Cl)c(C)c(C=O)c1O)CC/C=C(\C)[C@H]1CC(=O)C(C)(C)O1`: the Potency result in assay [1], in assay [2], in assay [3] and in assay [5] was “inactive” in each case.
`C/C=C/[C@@H]1C=C[C@@H]2C[C@H](C)CC[C@H]2[C@]1(C)/C(O)=C1/C(=O)[C@@H](CO)N(C)C1=O`: the Potency entry in assay [1], in assay [2], in assay [3] and in assay [5] was “inactive” each time.
Consider `CC(C)CC(=O)c1c(O)cc2c(c1O)C(CC(C)C)C1=C(O2)C(C)(C)C(=O)C(C)(C)C1=O` (stereo unspecified), for which the Potency entry in assay [1], in assay [2], in assay [3] and in assay [5] was “inactive” in each case.
On to `CCCc1cc(C)[nH]c(=O)c1CNC(=O)c1cc(-c2ccc(N3CCN(C(C)C)CC3)nc2)cc2c1cnn2C(C)C`, for which the Potency entry in assay [1], in assay [2], in assay [3], in assay [5] and in assay [6] was “inactive” each time.
Regarding `COc1cc(CCc2ccc(OCC=C(C)C)cc2)cc(OC)c1OC`, the Potency entry in assay [1], in assay [2], in assay [3] and in assay [5] was “inactive” in each case.
Take `COc1cc(OC)c(NC(=O)c2ccc(Cc3cc4c(cc3C)C(C)(C)CCC4(C)C)o2)c(OC)c1`: the Potency result in assay [1], in assay [2], in assay [3], in assay [5] and in assay [6] was “inactive” throughout.
As to `O=C(Nc1cc(C(F)(F)F)cc(C(F)(F)F)c1)c1cnc(Cl)nc1C(F)(F)F`, the Potency entry in assay [1], in assay [2], in assay [3], in assay [4] and in assay [6] was “inactive” each time.
For the compound `CCC/C=C/C=C/C1CC(O)C2(O)C(=O)OCC12` (stereo unspecified), the Potency entry in assay [1], in assay [2], in assay [3] and in assay [5] was “inactive” throughout.
Take `O=C1Nc2ccccc2-c2nc3ccccc3c(=O)n2-c2c(O)cccc21`: the Potency result in assay [1], in assay [2], in assay [3] and in assay [5] was “inactive” throughout.
As for `CC(=O)OC[C@]12[C@H](OC(C)=O)C(=O)[C@@H]3[C@@H](O)[C@@]14O[C@@]3(C)COC(=O)c1cccnc1[C@@H](C)[C@H](C)C(=O)O[C@@H]([C@H](O)[C@@H]2OC(C)=O)[C@]4(C)O`, the Potency result in assay [1], in assay [2], in assay [3] and in assay [5] was “inactive” throughout.
With `C=C[C@@]1(C)CCC2C(=CCC3[C@]2(C)CCC[C@@]3(C)C(=O)O)C1` (stereo partly specified), the Potency entry in assay [1], in assay [2], in assay [3] and in assay [5] was “inactive” throughout.
Consider `C=C1C(=O)O[C@@H]2C[C@]3(C)[C@@H](CCC(C)O)[C@@H]3C[C@H]12` (stereo partly specified), for which the Potency result in assay [1], in assay [2], in assay [3], in assay [5] and in assay [6] was “inactive” throughout.
In the case of `C[C@H](Nc1ncnc2nc[nH]c12)c1cc2cccc(Cl)c2c(=O)n1-c1ccccc1`, the Potency result in assay [1], in assay [2], in assay [3], in assay [4] and in assay [6] was “inactive” in each case.
As for `C/C=C(\C)[C@@H]1C(C)=C[C@@H]2[C@H]([C@@H]1/C=C/C=C/C(=O)O)[C@@H](C)CC[C@@H]2O`, the Potency entry in assay [1], in assay [2], in assay [3] and in assay [5] was “inactive” in each case.
As to `CC(=O)O[C@@H]1C2=C(O)C(=O)[C@](C)(OC(C)=O)C(=O)C2=CO[C@@]12O[C@@H](C)CC[C@H]2OC(C)=O`, the Potency entry in assay [1], in assay [2], in assay [3] and in assay [5] was “inactive” throughout.
`COc1cc(CCC2=NN=C(NC(=O)c3ccc(N4C[C@@H](C)N[C@@H](C)C4)cc3)C2)cc(OC)c1`: the Potency entry in assay [1], in assay [2], in assay [3], in assay [4] and in assay [6] was “inactive” in each case.
Consider `OC1CCC(Nc2nc(-c3ccccc3)nc3[nH]ccc23)CC1` (stereo unspecified), for which the Potency result in assay [1], in assay [2], in assay [3] and in assay [5] was “inactive” throughout.
Consider `Cc1nnc(-c2ccc(-c3ccc(C(=O)Nc4ccc(O)c(N5CCN(C)CC5)c4)cc3)c(C)c2)o1`, for which the Potency result in assay [1], in assay [2] and in assay [3] was “inactive” throughout. The Potency in assay [5] was 1510 nM (active).
In the case of `CC(=O)OC1C(O)CC2(C)C(CCC3(C)C2CC=C2C4C5(CCC(CO[C@@H]6O[C@H](CO)[C@@H](O)[C@H](O)[C@H]6O)(OC5=O)C4(C)O)C(O)CC23C)C1(C)C` (stereo partly specified), the Potency entry in assay [1], in assay [2], in assay [3] and in assay [5] was “inactive” in each case.
For the compound `C=C1[C@@H](OC(C)=O)CC[C@@]2(C)[C@@H](OC(C)=O)[C@H](OC(C)=O)C3=C(C)C[C@H](OC(=O)C(C)CC)[C@@H]([C@@H](OC(C)=O)[C@H]12)C3(C)C` (stereo partly specified), the Potency entry in assay [1], in assay [2], in assay [3] and in assay [5] was “inactive” each time.
Consider `CCN(CC)CCCCCCNc1cc(OC)cc2c(C)ccnc12`, for which the Potency entry in assay [1], in assay [2], in assay [3] and in assay [5] was “inactive” each time.
